Compound activity deposited in PubChem by several laboratories.
TIM10 inh: TIM10 yeast growth inhibition | S. cerevisiae TIM10 strain growth, BacTiter-Glo luminescence, 24 h | 330,000 tested, 1.4% active | inhibition, % at 10 µM;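 active = inhibition of 40% or more at the single tested concentration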;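 note: wild-type TIM10 isogenic control strain grown at permissive 25 °C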
V-ATPase pH: yeast V-ATPase proton transport regulation by pHLuorin. S. cerevisiae, pHLuorin cytosolic pH fluorescence. response, % at 10 µM. 350,000 tested, 0.37% active. AID 504577; in the data active = response mostly above about 7.3%, no sharp cut-off; inactive = mostly below about 5.4%; note: actives read high
tim23-1 inh: inhibits growth of tim23-1 mutant yeast; S. cerevisiae tim23-1 growth, BacTiter-Glo luminescence, 24 h; inhibition, % at 20 µM; 330,000 tested, 1.3% active; AID 463212;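 active = growth inhibition of the mutant yeast at or above 50%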;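 note: temperature-sensitive mutant grown at 25 °C; plate controls were DMSO-treated mutant yeast for no effect and medium wells lacking yeast for full effect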
PfHsp90 set2: inhibits growth of yeast expressing Plasmodium falciparum Hsp90; S. cerevisiae expressing PfHsp90, BacTiter-Glo ATP, 48 h; yeast lacking PDR1 and PDR3 efflux regulators; 310,000 tested, 0.32% active; inhibition, % at 9.4 µM;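 active = every replicate shows inhibition above about 80%, whatever the replicate mean, limit read from the data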;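 note: 0% = DMSO neutral controls and 100% = 20 µM radicicol positive controls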
tim10-1 inh: growth inhibitors of tim10-1 mutant yeast; inhibition, % at 20 µM; S. cerevisiae tim10-1 ts strain growth, BacTiter-Glo, 24 h; 330,000 tested, 2.2% active;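 active = inhibition of at least 40%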;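 note: mutant grown at 25 °C; 0% = DMSO wells with yeast and 100% = wells holding no yeast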
SKKanGAS inh: SKKanGAS growth inhibition. inhibition, % at 7.5 µM. 300,000 tested, 1.3% active. S. pyogenes SKKanGAS, kanamycin growth, BacTiter-Glo, 6 h. AID 1662;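 active = mean replicate score, as percent of positive control median, at least 50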;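 note: strain carries kanamycin resistance gene driven by streptokinase promoter and grows in 40 µg/ml kanamycin; loss of luminescence reflects streptokinase promoter inhibition or plain growth inhibition; 0% = median of DMSO wells and 100% = positive control at its reference dose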
tim10-1 conf: confirmation of tim10-1 mutant yeast growth inhibitors. shares compounds with tim10-1 inh. S. cerevisiae tim10-1 ts strain growth, BacTiter-Glo, 24 h. inhibition, % at 20 µM. 7,400 tested, 56% active. AID 463213;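 active = inhibition of yeast growth at or above a set limit in either of two repeat tests at 20 µM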;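 note: tim10-1 mutant grown at permissive 25 °C to find synthetic lethal compounds; 0% = DMSO yeast wells and 100% = medium wells without yeast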
Numbers without * were called inactive; x = not tested or not shown. Only some compounds are listed: those with a hit (about 4.6% of all), similar ones and a draw of the others.

SMILES | TIM10 inh | V-ATPase pH | tim23-1 inh | PfHsp90 set2 | tim10-1 inh | SKKanGAS inh | tim10-1 conf
Cn1nc(-c2ccc(N3CCN(CCO)CC3)c([N+](=O)[O-])c2)c2ccccc2c1=O | -3 | 0 | 1 | 38 | 2 | 5 | x
Cc1ccc(S(=O)(=O)N2[C@@H](c3ccc(Br)cc3)C(C(=O)O)=CC[C@H]2c2ccc(Cl)c(Cl)c2)cc1 | 13 | 1 | 41 | -65 | 12 | x | x
Cc1cc2c(sc3c(C)ccc(C)c32)c(C)n1 | 14 | 2 | 45 | -6 | 48* | -11 | 18
C/C=C(/C(=C/C)c1ccc(O)cc1)c1ccc(O)cc1 | 39 | -4 | 50 | -14 | 44* | 1 | 43*
COc1cc2nc(-c3ccc(Br)o3)oc(=O)c2cc1OC | 31 | 0 | 19 | -8 | 27 | -6 | x
C=Cc1cnc([N+](=O)[O-])n1C | x | 2 | x | x | x | x | x
CCCn1nnc(NC(=O)c2cccc(OCc3ccccc3)c2)n1 | 29 | 6 | 32 | -18 | 44* | -7 | 36*
Cc1cccn2c(=O)c3cc(S(=O)(=O)c4ccc(Br)cc4)c(=N)n(C4CCCC4)c3nc12 | -1 | 14 | 31 | -21 | 41* | -10 | -10
O=[N+]([O-])c1ccc(Cn2cc(-c3cccc(C(F)(F)F)c3)nn2)cc1 | 20 | -5 | 49 | -9 | 47* | 2 | 32*
O=c1c2c([nH]n1-c1ccccc1)CCCC2 | 20 | -4 | 39 | -32 | 46* | -6 | 27
Cc1nc(N2CCC(C)CC2)c2c(C)c(C(=O)Nc3ccc4c(c3)OCCO4)sc2n1 | 17 | 1 | 40 | 11 | 42* | -3 | 12
COc1ccc(-c2sc3cc4c(cc3c2C#CC2(N)CCCCC2)OCO4)cc1 | 33 | -1 | 46 | -7 | 48* | x | 44*
Cc1c(=O)n(OCc2ccccc2)c2ccccc2[n+]1[O-] | 7 | 1 | 7 | 1 | 4 | -2 | x
Cc1sc(C(C2C(=O)CC(C)(C)CC2=O)C2C(=O)CC(C)(C)CC2=O)cc1[N+](=O)[O-] | 37 | 9 | 47 | 8 | 44* | 5 | 41*
COC(=O)c1ccc(CN(C)S(=O)(=O)c2cccs2)cc1 | -33 | 0 | 1 | -9 | -71 | 2 | x
CCn1cc(C(=O)O)c(=O)c2cc(F)c(N3CCN(C(=S)Nc4ccccc4OC)CC3)cc21 | 7 | -2 | -10 | -7 | 1 | -2 | x
C=CCn1c(NS(=O)(=O)c2ccccc2)c(S(=O)(=O)c2ccc(C)cc2)c2nc3ccccc3nc21 | x | -5 | x | 17 | x | 27 | x
CC1CCCCN1C(=O)/C(=C\c1ccccc1)c1ccccc1 (stereo not drawn) | 19 | -5 | 27 | 35 | 42* | 0 | 31*
C/C(=N/Nc1nc(-c2ccc(Cl)cc2)cs1)c1cccs1 | 17 | 4 | -1 | 1 | 45* | -1 | 13
O=C1c2ccccc2S(=O)N1c1cccc(F)c1 (stereo not drawn) | x | 2 | x | x | x | x | x
Cc1nc2c(Cl)c(C)nn2c2c1CCC2 | -3 | 1 | 19 | x | 41* | 0 | 21
CC(=O)Nc1nnc(C2=COCCO2)o1 | -6 | 0 | 7 | x | 3 | -2 | x
COc1cccc(-c2ccc(NC(=O)C3CCCN(Cc4cccc(C)n4)C3)cc2)c1 (stereo not drawn) | x | 3 | x | x | x | x | x
O=C(COc1cccc(NC(=O)c2cccc([N+](=O)[O-])c2)c1)c1ccc(F)cc1 | 19 | 1 | 12 | 18 | 15 | 1 | x
C=C1C(=O)O[C@@H]2[C@H]1[C@@H](OC(=O)/C(C)=C/C)C/C(C)=C\C(=O)/C=C(\C)[C@@H]2O | 23 | 3 | 9 | 3 | 37 | 4 | x
SMILES | TIM10 inh | V-ATPase pH | tim23-1 inh | PfHsp90 set2 | tim10-1 inh | SKKanGAS inh | tim10-1 conf
COc1ccc(C(=O)NC(=S)NCCc2ccccc2)cc1 | 1 | x | 2 | -11 | 17 | -6 | x
CCOC(=O)c1nnn(-c2ccccc2)c1C | 7 | 0 | 11 | -10 | 10 | -5 | x
O=C(c1cc2ccccc2o1)N1CCN(S(=O)(=O)c2cccs2)CC1 | 14 | 3 | 20 | -33 | 33 | -7 | x
OCCN1CCN(C2CCC(c3ccc(F)cc3)c3ccc(F)cc32)CC1 (stereo not drawn) | 17 | 1 | 27 | 7 | 13 | 7 | x
COc1cccc(NC(=S)NC(=O)c2cncc(Br)c2)c1 | 37 | -5 | 45 | -12 | 47* | 2 | 7
Nc1c(C(=O)CSc2nc3ccccc3o2)c(=O)[nH]c(=O)n1C1CC1 | -1 | 5 | -17 | 0 | -14 | x | x
COc1ccc(/C=C2/CCc3ccccc3C2=O)cc1CN1CCOCC1 | 26 | -1 | 25 | 17 | 13 | 2 | x
Cc1cccc(N=C2Sc3nc4c(C)c(C)ccc4cc3CN2CCN2CCOCC2)c1 | 39 | 3 | 48 | 14 | 53* | 13 | 37*
O=C(Nc1ccccc1C(=O)Nc1ccccc1C(=O)O)c1ccccc1 | 9 | -1 | 31 | -6 | 47* | 33 | 26
O=C(CNC(=S)N(Cc1ccccc1)Cc1cccnc1)NC1CCCC1 | -1 | -3 | 2 | 0 | -2 | -3 | x
CC(C)c1ccc(NC2=CC(=O)CC(C)(C)C2)cc1 | 17 | 0 | 38 | -18 | 41* | -2 | 15
N#C/C(=C\c1ccc(-c2ccc(Br)cc2)o1)C(=O)NCCc1c[nH]c2ccccc12 | 37 | 3 | 14 | -36 | 41* | x | 21
CCOC(=O)c1c(-c2ccc(C)s2)csc1NC(=O)c1cccs1 | 0 | 3 | 11 | -29 | 3 | 4 | x
CN(CC(=O)Nc1ccc(Cl)c(Cl)c1)C(=O)c1cccc2cccnc12 | -1 | 1 | 4 | 1 | 5 | x | x
COc1ccc(S(=O)(=O)n2nc(OC(=O)c3ccco3)cc2N)cc1 | -2 | 2 | 33 | 42 | 41* | 5 | 24
Cc1cc(C)c2sc(N(CCN(C)C)C(=O)CCS(=O)(=O)c3ccccc3)nc2c1 | 13 | 1 | 13 | -10 | 28 | 3 | x
Cn1nc(-c2ccccc2)cc1NC(=O)Nc1ccc(C(C)(C)C)cc1 | 26 | 12 | 40 | -11 | 41* | 20 | 39*
Cc1ccc(C(C)(C)C)cc1S(=O)(=O)Nc1nc2ccccc2nc1Cl | 18 | 4 | 44 | -15 | 41* | 21 | 40*
COc1c(C)cccc1C(=O)NCc1ccc2c(c1)OCO2 | -5 | 0 | 6 | -18 | 14 | 2 | x
